Our source for the outcome and Potency values is PubChem BioAssay (Tox21).

The nature of assay [1]: qHTS assay to identify small molecule antagonists of the androgen receptor (AR) signaling pathway using the MDA cell line in the presence of 0.5 nM R1881 - cell viability counter screen (AID 1259242). Further: nearly all actives have a fitted effect of over 45% in size. In outline:
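Viability of MDA-kb2 cells was multiplexed with the luciferase AR readout; after 16 hr with compounds and R1881 at 0.5 nM final, CellTiter-Fluor fluorescence was recorded.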
(In general: qHTS replaces the single test concentration by a dilution series.)

For assay [2], the target named is Androgen receptor (Homo sapiens) (UniProt P10275). Nature of the assay: qHTS assay to identify small molecule antagonists of the androgen receptor (AR) signaling pathway using the MDA cell line in the presence of 0.5 nM R1881 (AID 1259243). Further: nearly all actives have a fitted effect of over 50% in size. Further: potency means the concentration at half of the fitted maximal effect. In outline:
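Reporter cells cultured without CO2 receive test chemicals, then 0.5 nM R1881 final; after 16 hr at 37C, ONE-Glo is added and light output recorded.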

The nature of assay [3]: qHTS assay to identify small molecule HDAC inhibitors (AID 1259364). Further: potency means the concentration at half of the fitted maximal effect.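 Further: wild-type HCT-116 cells with endogenous class I/II HDAC activity; nearly all actives have a fitted effect of over 45% in size.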 Put shortly:
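Read-out: luminescence of HDAC-Glo I/II reagent, 30 min RT, reflecting class I/II deacetylase activity in whole HCT-116 cells pre-exposed 2 h to DMSO-dissolved compounds.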

Assay [4] can be described thus: qHTS assay to identify small molecule HDAC inhibitors - cell viability counter screen (AID 1259365). Further: series mostly up to about 92 µM; nearly all actives have a fitted effect of over 50% in size. Put shortly: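 Following a 2hr exposure of overnight-plated wild-type HCT-116 cells to DMSO-delivered compounds, CellTiter-Glo was added and luminescence recorded after 30min at room temperature.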
Assay [5] is described as follows: qHTS assay to identify small molecule agonists of the sonic hedgehog signaling (Shh) pathway - cell viability counter screen (AID 1259366). Further: nearly all actives have a fitted effect of over 50% in size. In outline: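 After a 4hr attachment at 37C, NIH/3T3 cells bearing an integrated Gli1-driven luciferase reporter were dosed with compounds. Treatment lasted 24hr, with the final hour including CellTiter-Fluor for a fluorescence viability measurement.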

Assay [6] can be described thus: qHTS assay to identify small molecule antagonists of the sonic hedgehog signaling (Shh) pathway - cell viability counter screen (AID 1259367). Further: nearly all actives have a fitted effect of over 55% in size. In outline:
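NIH/3T3-derived Gli1-Luc reporter cells (2,000 per well) rested 4 hr at 37 C, then received DMSO compounds plus conditioned medium. After 23 hr of treatment, CellTiter-Fluor was added for 1 hr at 37C and fluorescence read.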

Assay [7] is described as follows: qHTS assay to identify small molecule agonists of the sonic hedgehog signaling (Shh) pathway (AID 1259368; calls by dose curve;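 further: NIH/3T3-derived 3T3Gli1-Luc cells carrying a stable Gli1-driven firefly luciferase reporter; series mostly up to about 92 µM; nearly all actives have a fitted effect of over 15% in size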). Put shortly: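 A Gli1 transcriptional response element controlled firefly luciferase in 3T3Gli1-Luc cells. Compounds and a positive control were added 4 hr after plating, and cells were incubated a further 24 hr at 37 C before luminescence detection.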
Assay [8] is described as follows: qHTS assay to identify small molecule antagonists of the sonic hedgehog signaling (Shh) pathway (AID 1259369; calls by dose curve; further: nearly all actives have a fitted effect of over 45% in size). Put shortly: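 For antagonist detection, the reporter line received test compounds together with conditioned medium, incubated 24hr at 37 C, 5% CO2, then luminescence was recorded following 30min room-temperature luciferase reagent incubation.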
Assay [9] in a line: qHTS assay to identify small molecule agonists of the androgen receptor (AR) signaling pathway in the presence of an antagonist - cell viability counter screen (AID 1259379).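 Further: MDA-kb2 human breast cancer cells carrying an MMTV luciferase reporter; series mostly up to about 92 µM; nearly all actives have a fitted effect of over 25% in size.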 In outline:
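Seed MDA-kb2 at 3,000 cells/well; incubate 5 hr, 37C, 0% CO2. Add nilutamide to 3.0uM final, then pin compounds at 15 concentrations. Incubate 16 hr. Add CellTiter-Fluor at 15 hr, read fluorescence after 1 hr.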

The nature of assay [10]: qHTS assay to identify small molecule antagonists of the estrogen receptor beta (ER-beta) signaling pathway - cell viability counter screen (AID 1259382). Further: series mostly up to about 92 µM; nearly all actives have a fitted effect of over 55% in size. Put shortly: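 In this multiplexed counter screen, cells were seeded at 2,000 per well in medium with 2% charcoal-stripped FBS and incubated 6 hr before compound and 1nM final E2 were added. Sixteen hours later, ATP-based luminescence reported viability.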

Assay [11] concerns the target Thyrotropin receptor (Homo sapiens) (UniProt P16473). Nature of the assay: qHTS assay to identify small molecule antagonists of the thyroid stimulating hormone receptor (TSHR) signaling pathway (AID 1259385; calls by dose curve; further: nearly all actives have a fitted effect of over 20% in size). Put shortly: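 TSHR-HEK293 cells were plated and held 18 h at 37C/5% CO2, then given compound plus Ro20-1724 and stimulated with TSH at 1.5 ng/mL final. After 30 min at room temperature, cAMP was detected with cAMP-d2/anti-cAMP-cryptate (1 h) by fluorescence.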

Assay [12] is described as follows: qHTS assay to identify small molecule agonists of the estrogen receptor alpha (ER-alpha) signaling pathway in the presence of an antagonist - cell viability counter screen (AID 1259386).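 Further: series mostly up to about 92 µM; cells exposed to compounds for 22 h at 37 °C before the viability read; nearly all actives have a fitted effect of over 30% in size.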 In outline: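 Viability counter screen using VM7Luc4E2 (full-length ER-alpha, four ERE-luciferase). The cells were treated with compounds alongside ICI-182,780 10.0nM for 22hr, and live-cell protease fluorescence was quantified with CellTiter-Fluor.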

Assay [13] has as its target Estrogen receptor beta (Homo sapiens) (UniProt Q92731). Nature of the assay: qHTS assay to identify small molecule antagonists of the estrogen receptor beta (ER-beta) signaling pathway (AID 1259378; active means well fitted inhibition curve with a large enough effect in the signal ratio in the repeat runs, not every such curve was filed as active; the % refers to the signal ratio). In outline:
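ER-beta-UAS-bla HEK293T (GripTite) cells in 2% charcoal-stripped FBS medium were preincubated 6 hr at 37C, dosed with compound, then stimulated with 1 nM E2 (final) for 16 hr; beta-lactamase reporter read by B/G FRET fluorescence after 2 hr substrate loading.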

Assay [14] deals with Androgen receptor (Homo sapiens) (UniProt P10275). In words: qHTS assay to identify small molecule agonists of the androgen receptor (AR) signaling pathway in the presence of an antagonist (AID 1259381; calls by dose curve; further: nearly all actives have a fitted effect of over 15% in size). Put shortly: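 Test compounds at 15 concentrations were incubated for 16hr with MDA-kb2 reporter cells in presence of 3.0uM nilutamide (final). Signal: ONE-Glo luciferase luminescence.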

Assay [15] can be described thus: qHTS assay to identify small molecule agonists or antagonists of the thyroid stimulating hormone receptor (TSHR) signaling pathway - wild type cell line counter screen (AID 1259384; calls by dose curve). Put shortly: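 Wild-type HEK293 cells were plated 18 h at 37 C/5% CO2, pin-dosed with compound plus Ro20-1724 medium, held 30 min at room temperature, then given cAMP-d2 and anti-cAMP-cryptate; fluorescence was read after 1 h. Fifteen concentrations, triplicate.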

In assay [16] the target is Estrogen receptor (Homo sapiens) (UniProt P03372). Nature of the assay: qHTS assay to identify small molecule antagonists of the estrogen receptor alpha (ER-alpha) signaling pathway using the BG1 cell line in the presence of 0.1 nM 17-beta-estradiol (AID 1259244). Further: nearly all actives have a fitted effect of over 50% in size. In outline: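 Estradiol at 0.1 nM (final) stimulates the endogenous ER-alpha of VM7Luc4E2 cells carrying an ERE-driven luciferase; compounds are co-incubated 22 h at 37C and luciferase output quantified by luminescence.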

Assay [17] can be described thus: qHTS assay to identify small molecule phospholipidosis (PLD) inducers (AID 1259344; active means well fitted curve in the direction sought with a large enough effect; an effect the other way counts as inactive or inconclusive). In outline: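 HepG2 cells on collagen I, attached 4 h at 37 C, were co-treated with compound and LipidTOX Red dye for 24 h at 37 C, then fixed with paraformaldehyde plus Hoechst 33342 and imaged by high-content microscopy for phospholipid accumulation.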
Assay [18] in a line: qHTS assay to identify small molecule agonists of the estrogen receptor beta (ER-beta) signaling pathway - cell viability counter screen (AID 1259380). Further: nearly all actives have a fitted effect of over 30% in size. Further: potency means the concentration at half of the fitted maximal effect. Put shortly:
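CellTiter-Glo read, 30 min RT, same wells as bla assay; cells ER-beta-UAS-bla HEK293T; 16 hr compound, 37C; medium 2% charcoal-stripped FBS.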

For assay [19], the target named is Estrogen receptor (Homo sapiens) (UniProt P03372). Nature of the assay: qHTS assay to identify small molecule agonists of the estrogen receptor alpha (ER-alpha) signaling pathway in the presence of an antagonist (AID 1259383; calls by dose curve; further: top concentration of the series differs between compounds; nearly all actives have a fitted effect of over 15% in size). Put shortly:
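Stably transfected VM7Luc4E2 reporter cells, kept 5 days in charcoal-stripped serum, received ICI-182,780 at 10.0nM final before compound addition. Following 22hr incubation at 37C and 5% CO2, luciferase signal was read by luminescence.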

The target of assay [20] is Estrogen receptor beta (Homo sapiens) (UniProt Q92731). In words: qHTS assay to identify small molecule agonists of the estrogen receptor beta (ER-beta) signaling pathway (AID 1259377; active means well fitted activation curve with a large enough effect in the signal ratio in the repeat runs, not every such curve was filed as active; the % refers to the signal ratio). In outline:
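In HEK293T cells bearing a UAS-beta-lactamase reporter under ER-beta control, DMSO-delivered compounds were incubated for 16 hr at 37C. Activity was detected as fluorescence 2 hours after LiveBLAzer B/G FRET substrate addition.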

A number with no mark means an inactive call. Inconclusive results are not listed. The source made the active and inactive calls. Unless noted, the call rests on the fitted dose curve; in most records, active means well fitted curve in the direction sought with a large enough effect in the repeat runs; inconclusive means weak or mixed curves; inactive means no such curve, though single readings can be large; an effect the other way counts as inactive or inconclusive.

Chain of Estrogen receptor beta (Homo sapiens) (Q92731 whole entry, looked up): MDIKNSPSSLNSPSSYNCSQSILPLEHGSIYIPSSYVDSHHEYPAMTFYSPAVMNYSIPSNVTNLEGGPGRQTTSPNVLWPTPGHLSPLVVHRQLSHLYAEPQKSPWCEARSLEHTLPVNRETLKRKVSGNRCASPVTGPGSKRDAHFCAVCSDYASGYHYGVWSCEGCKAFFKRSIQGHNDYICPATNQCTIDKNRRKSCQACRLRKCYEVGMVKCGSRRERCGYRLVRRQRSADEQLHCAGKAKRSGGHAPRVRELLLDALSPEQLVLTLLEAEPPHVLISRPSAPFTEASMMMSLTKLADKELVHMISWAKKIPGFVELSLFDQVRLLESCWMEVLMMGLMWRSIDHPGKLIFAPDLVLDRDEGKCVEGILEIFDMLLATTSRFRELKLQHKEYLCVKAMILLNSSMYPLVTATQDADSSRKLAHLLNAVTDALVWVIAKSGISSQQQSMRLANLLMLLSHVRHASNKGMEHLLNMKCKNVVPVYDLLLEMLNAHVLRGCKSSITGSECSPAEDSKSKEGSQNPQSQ
Chain of Androgen receptor (Homo sapiens) (P10275 whole entry, looked up): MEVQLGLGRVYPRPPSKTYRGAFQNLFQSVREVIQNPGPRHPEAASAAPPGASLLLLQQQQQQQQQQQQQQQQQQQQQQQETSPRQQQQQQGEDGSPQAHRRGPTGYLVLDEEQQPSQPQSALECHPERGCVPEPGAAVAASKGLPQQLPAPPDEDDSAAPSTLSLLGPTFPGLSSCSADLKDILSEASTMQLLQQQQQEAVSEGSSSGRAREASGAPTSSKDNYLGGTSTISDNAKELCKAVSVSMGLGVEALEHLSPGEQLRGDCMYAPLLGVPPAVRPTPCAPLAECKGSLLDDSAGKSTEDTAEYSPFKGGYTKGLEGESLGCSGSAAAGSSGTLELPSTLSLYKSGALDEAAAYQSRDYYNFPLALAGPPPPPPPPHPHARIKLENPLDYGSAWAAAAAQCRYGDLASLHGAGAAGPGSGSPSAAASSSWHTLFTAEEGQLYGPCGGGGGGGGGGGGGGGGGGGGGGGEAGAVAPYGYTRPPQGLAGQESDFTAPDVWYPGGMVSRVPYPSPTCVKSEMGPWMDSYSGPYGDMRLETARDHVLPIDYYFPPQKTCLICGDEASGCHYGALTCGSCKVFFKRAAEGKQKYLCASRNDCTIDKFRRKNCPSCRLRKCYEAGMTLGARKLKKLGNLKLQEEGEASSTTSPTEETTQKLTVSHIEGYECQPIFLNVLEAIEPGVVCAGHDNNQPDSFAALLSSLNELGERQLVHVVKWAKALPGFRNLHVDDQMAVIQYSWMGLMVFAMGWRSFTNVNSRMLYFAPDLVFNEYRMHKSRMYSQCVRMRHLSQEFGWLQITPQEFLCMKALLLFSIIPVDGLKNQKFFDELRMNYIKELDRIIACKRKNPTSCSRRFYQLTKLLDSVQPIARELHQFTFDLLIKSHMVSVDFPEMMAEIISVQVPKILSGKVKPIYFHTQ
Chain of Thyrotropin receptor (Homo sapiens) (P16473 whole entry, looked up): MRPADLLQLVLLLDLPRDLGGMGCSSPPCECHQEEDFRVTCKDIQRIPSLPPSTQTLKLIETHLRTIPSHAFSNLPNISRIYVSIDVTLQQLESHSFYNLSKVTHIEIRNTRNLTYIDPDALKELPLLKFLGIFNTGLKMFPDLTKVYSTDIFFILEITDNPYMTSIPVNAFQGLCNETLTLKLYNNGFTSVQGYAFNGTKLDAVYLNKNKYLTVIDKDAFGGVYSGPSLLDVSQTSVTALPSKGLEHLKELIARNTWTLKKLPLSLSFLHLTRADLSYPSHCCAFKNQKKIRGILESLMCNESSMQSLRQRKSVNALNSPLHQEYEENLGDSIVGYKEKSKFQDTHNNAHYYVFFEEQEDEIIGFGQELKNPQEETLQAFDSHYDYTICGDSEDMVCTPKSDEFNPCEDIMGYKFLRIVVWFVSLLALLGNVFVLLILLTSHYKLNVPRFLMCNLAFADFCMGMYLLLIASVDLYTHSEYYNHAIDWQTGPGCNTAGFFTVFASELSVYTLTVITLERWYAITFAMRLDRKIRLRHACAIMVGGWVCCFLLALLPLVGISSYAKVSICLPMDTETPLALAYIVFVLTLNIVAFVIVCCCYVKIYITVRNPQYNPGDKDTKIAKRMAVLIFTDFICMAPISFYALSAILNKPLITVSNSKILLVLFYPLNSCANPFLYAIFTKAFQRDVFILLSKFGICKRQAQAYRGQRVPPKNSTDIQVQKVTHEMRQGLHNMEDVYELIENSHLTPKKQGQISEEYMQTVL
Chain of Estrogen receptor (Homo sapiens) (P03372 whole entry, looked up): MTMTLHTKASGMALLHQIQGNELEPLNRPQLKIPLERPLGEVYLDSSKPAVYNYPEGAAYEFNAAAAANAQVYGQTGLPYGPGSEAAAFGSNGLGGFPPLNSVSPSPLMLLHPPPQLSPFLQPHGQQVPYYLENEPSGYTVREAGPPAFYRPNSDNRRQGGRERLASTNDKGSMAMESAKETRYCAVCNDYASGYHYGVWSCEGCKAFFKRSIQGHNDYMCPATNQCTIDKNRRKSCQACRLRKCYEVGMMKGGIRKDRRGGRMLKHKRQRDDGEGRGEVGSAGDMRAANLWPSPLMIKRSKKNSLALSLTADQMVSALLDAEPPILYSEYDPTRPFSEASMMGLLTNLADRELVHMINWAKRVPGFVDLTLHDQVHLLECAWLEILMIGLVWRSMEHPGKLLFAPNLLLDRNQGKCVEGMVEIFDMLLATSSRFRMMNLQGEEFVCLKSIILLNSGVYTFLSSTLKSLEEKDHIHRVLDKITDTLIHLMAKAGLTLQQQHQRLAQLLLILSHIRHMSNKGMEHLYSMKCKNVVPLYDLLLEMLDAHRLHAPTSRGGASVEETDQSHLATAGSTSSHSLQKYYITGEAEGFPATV

Take `CNC(=O)N(C)c1nc2ccccc2s1`: the outcome in assay [1], in [4] and in assay [7] was inactive. For the same molecule, the Potency result in assay [2], in assay [5], in assay [6], in assay [8], in assay [9] and in assay [10] was “inactive” each time. Moreover, the Potency entry in assay [11] and in [12] was “inactive” in each case. The Potency in assay [3] is 0.545 µM (active).

For the molecule `CCC(C)(C)c1cc(-n2nc3ccccc3n2)c(O)c(C(C)(C)CC)c1`, the outcome in assay [1], in [4] and in [7] was inactive. In addition, in [2], the Potency is 39.2 µM (active). Also, the Potency entry in assay [3], in assay [5], in assay [6], in assay [8], in assay [13] and in assay [9] was “inactive” in each case. Besides, the Potency result in assay [14], in [10], in [15] and in assay [12] was “inactive” throughout.

Consider `NC(=O)c1cc([N+](=O)[O-])cc([N+](=O)[O-])c1`, for which the result in [1], in assay [17], in assay [4] and in [7] was inactive. For the same molecule, the Potency entry in assay [16], in assay [3], in assay [5], in assay [6], in [8] and in [13] was “inactive” in each case. Also, the Potency entry in [9], in [18], in assay [10], in assay [19], in assay [15] and in [11] was “inactive” in each case. In addition, in assay [12], the Potency result is “inactive”.

`CC1(C)COP(Oc2ccccc2)OC1`: the result in assay [1], in [4] and in [7] was inactive. Moreover, the Potency result in assay [2], in [5], in [6], in assay [8], in assay [9] and in assay [18] was “inactive” each time. For the same molecule, the Potency result in assay [14], in assay [10], in assay [15], in [11] and in [12] was “inactive” in each case.

As for `[O]=[Cd]`, the outcome in [1], in [17], in [4] and in assay [7] was inactive. In addition, the Potency entry in [16], in assay [3], in [5], in [6], in [8] and in assay [9] was “inactive” throughout. Further, the Potency entry in assay [18], in assay [10], in assay [19], in [15] and in assay [11] was “inactive” in each case.

Regarding `CCOP(=O)(OCC)OP(=O)(OCC)OCC`, the result in [1], in [4] and in [7] was inactive. Further, the Potency entry in assay [2], in [3], in assay [5], in assay [6], in assay [8] and in assay [13] was “inactive” in each case. Also, the Potency result in [9], in [18], in assay [14], in [10], in assay [15] and in assay [11] was “inactive” in each case. The Potency entry in assay [12] is “inactive”.

On to `CCOC(=O)/C=C(C)/C=C/C[C@@H](C)CCCC(C)C`, for which the outcome in assay [1], in [17], in [4], in assay [7] and in assay [20] was inactive. Also, the Potency entry in assay [16], in assay [5], in assay [6], in assay [9], in assay [19] and in [12] was “inactive” throughout. For the same molecule, in assay [18], the Potency was 43.3 µM (active).

As to `CCC1(c2ccccc2)C(=O)NC(=O)NC1=O`, the outcome in assay [1], in assay [17], in assay [4] and in assay [7] was inactive. For the same molecule, the Potency result in assay [16], in assay [3], in assay [5], in assay [6], in assay [8] and in assay [13] was “inactive” each time. The Potency result in assay [9], in [18], in assay [10], in assay [19], in assay [15] and in assay [11] was “inactive” in each case. In addition, the Potency entry in assay [12] was “inactive”.
